This is a sample that favours compounds with a hit; in the whole collection about 2.6% have one here.
AmpC inh det: Promiscuous and Specific Inhibitors of AmpC Beta-Lactamase (assay with detergent) | purified AmpC, nitrocefin hydrolysis with detergent | Potency, µM (titrated, usually from 28.7 µM) | actives 0.09% (n = 71,000) | AID 584, 2007; active = well fitted curve in the direction sought with a large enough effect; inconclusive = small, poorly fitted or top-dose-only effect
Target sequence (P00811 whole entry, looked up): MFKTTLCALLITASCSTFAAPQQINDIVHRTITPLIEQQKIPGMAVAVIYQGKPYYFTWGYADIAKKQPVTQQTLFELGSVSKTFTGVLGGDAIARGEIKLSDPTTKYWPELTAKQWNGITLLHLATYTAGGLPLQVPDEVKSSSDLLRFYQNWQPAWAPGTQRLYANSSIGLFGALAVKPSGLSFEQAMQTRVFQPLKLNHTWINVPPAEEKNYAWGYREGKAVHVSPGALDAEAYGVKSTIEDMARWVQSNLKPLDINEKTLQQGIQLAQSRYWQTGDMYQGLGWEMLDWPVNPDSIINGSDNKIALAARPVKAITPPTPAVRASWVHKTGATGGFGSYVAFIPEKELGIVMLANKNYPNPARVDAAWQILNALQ
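E. coli AmpC (5.3 nM) in 20 mM phosphate pH 7.0 with 0.01% Triton X-100, preincubated 15 min RT with compound; nitrocefin (2 uL of 800 uM stock) hydrolysis followed by 480 nm absorbance every 20 s over 4 min.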
AmpC inh no det: Promiscuous and Specific Inhibitors of AmpC Beta-Lactamase (assay without detergent); P00811; AmpC nitrocefin hydrolysis, absorbance 480 nm, no detergent; Potency, µM (top dose mostly 28.7 µM); actives 1.8% (n = 71,000); AID 585, 2007
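AmpC in 20 mM phosphate buffer pH 7.0 was preincubated 15 min at room temperature with compounds. Nitrocefin (800 uM stock) was then added and hydrolysis followed at 480 nm every 20 s for 4 min.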
Anthrax LT inh: qHTS Assay for Anthrax Lethal Toxin Internalization. Cells, anthrax lethal toxin internalization, FRET ratio (460/530). Potency, µM (top dose mostly 40 µM), actives largely listed as inhibitors. actives 0.67% (n = 70,000); also: nearly all actives have a fitted effect of over 50% in size
SmPrx2 inh: Schistosoma Mansoni Peroxiredoxins (Prx2); Potency, µM; actives 0.07% (n = 65,000); S. mansoni Prx2 activity coupled to TGR/GSH (TGR is thioredoxin glutathione reductase), NADPH fluorescence loss, qHTS; Schistosoma mansoni peroxiredoxin 2 (Prx2)
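Prx2 activity was followed as the loss of NADPH fluorescence (ex 365/em 450 nm), read every 30 sec for 8 min after H2O2 start. The enzyme mix (50 nM Prx2, 25 nM TGR, GSH, NADPH; pH 7.4 phosphate buffer) was incubated with compound for 15 min at room temperature first.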
Hits are given with their value; [ ] = another dose, or the depositor's remark. Unless noted, calls follow the shape of the full dose curve.

What do the screens show for `O=C1C[C@@H]2OCC=C3CN4CC[C@]56c7ccccc7N1[C@H]5[C@@H]2[C@H]3C[C@@H]46`?
AmpC inh det: inactive; AmpC inh no det: inactive; Anthrax LT inh: inactive; SmPrx2 inh: inactive

What do the screens show for `Cc1sc(NC(=O)c2ccco2)nc1-c1ccc2c(c1)CC(C)N2C(=O)C1CC1` (stereo not given)?
AmpC inh det: inactive; AmpC inh no det: inactive; Anthrax LT inh: 10µM; SmPrx2 inh: inactive

What do the screens show for `Cc1noc(NS(=O)(=O)c2ccc(NC(=O)CCn3c(=O)oc4ccccc43)cc2)c1C`?
AmpC inh det: inactive; AmpC inh no det: inactive; Anthrax LT inh: inactive; SmPrx2 inh: inconclusive

How did CCN1CCN(Cc2ccc(NC(=O)Nc3ccc(OC)cc3)cc2)CC1 do in these assays?
AmpC inh det: inactive; AmpC inh no det: 3.98µM[single pt active]; Anthrax LT inh: inactive; SmPrx2 inh: inactive

How did CCc1nccn1S(=O)(=O)c1ccc(OC)c(OC)c1 do in these assays?
AmpC inh det: inactive; AmpC inh no det: 4µM[single pt active]; Anthrax LT inh: inactive; SmPrx2 inh: inactive

Results for O=P(O)(CCP(=O)(O)c1ccccc1)c1ccccc1 ?
AmpC inh det: inactive[5.75 µM]; AmpC inh no det: inactive[5.75 µM]; Anthrax LT inh: inactive[8 µM]; SmPrx2 inh: inactive

Results for CN(C)c1ccc2c(c1)OC(N)=C(C#N)C2c1cccc(F)c1 (stereo not given) ?
AmpC inh det: inactive; AmpC inh no det: inactive; Anthrax LT inh: 6.31µM

Results for COC(=O)c1nc2n(n1)C(c1cccc(Cl)c1)C1=C(CCCC1=O)N2 (stereo not given) ?
AmpC inh det: inactive; AmpC inh no det: 3.98µM[single pt active]; Anthrax LT inh: inactive; SmPrx2 inh: inactive

How did COc1ccc(-n2c(Cc3cc(=O)[nH]c(=O)[nH]3)nnc2SCC(=O)NC2CCCC2)cc1 do in these assays?
AmpC inh det: inactive; AmpC inh no det: 3.98µM[single pt active]; Anthrax LT inh: inactive; SmPrx2 inh: inactive

Results for COc1ccc(CNC(=O)C(c2cccs2)N(C(=O)c2csnn2)C2CC2)cc1 (stereo not given) ?
AmpC inh det: inactive; AmpC inh no det: inactive; Anthrax LT inh: 7.94µM; SmPrx2 inh: inactive

What do the screens show for `c1ccc(-c2nnc(N3CCN(c4ccccn4)CC3)c3ccccc23)cc1`?
AmpC inh det: inactive; AmpC inh no det: inactive; Anthrax LT inh: 10µM; SmPrx2 inh: inactive

What do the screens show for `CCN(CC)c1ccc(NC(=O)CC2Oc3ccccc3NC2=O)c(C)c1` (stereo not given)?
AmpC inh det: inactive; AmpC inh no det: 3.98µM[single pt active]; Anthrax LT inh: inconclusive; SmPrx2 inh: inactive

How did c1csc(Cn2c(-c3cccs3)nc3ccccc32)c1 do in these assays?
AmpC inh det: inactive; AmpC inh no det: inactive; Anthrax LT inh: inactive; SmPrx2 inh: inactive

What do the screens show for `COCCn1c(=O)c(-c2cn(C)c3ccccc23)nc2cnc(Oc3cccc(Cl)c3)nc21`?
AmpC inh det: inactive; AmpC inh no det: inactive; Anthrax LT inh: inactive; SmPrx2 inh: inactive

Results for N[C@@]1(C(=O)O)CCC[C@@H]1C(=O)O ?
AmpC inh det: inactive[5.75 µM]; AmpC inh no det: inactive[5.75 µM]; Anthrax LT inh: inactive[8 µM]; SmPrx2 inh: inactive

How did CCOC(=O)c1ccc(NC(=O)C2CCN(S(=O)(=O)CC)CC2)cc1 do in these assays?
AmpC inh det: inactive; AmpC inh no det: inactive; Anthrax LT inh: inactive; SmPrx2 inh: inactive

What do the screens show for `O=C(NCCC1=CCCCC1)C1CCN(S(=O)(=O)c2cccc3nonc23)CC1`?
AmpC inh det: inactive; AmpC inh no det: 20µM[single pt active]; Anthrax LT inh: inactive; SmPrx2 inh: inactive

What do the screens show for `Cn1c(=O)oc2cc(S(=O)(=O)Nc3ccc4c(c3)OCCO4)ccc21`?
AmpC inh det: inactive; AmpC inh no det: inactive; Anthrax LT inh: inactive; SmPrx2 inh: inactive

Results for Cc1noc(/C=C/N(C)C)c1S(=O)(=O)N1CCc2ccccc21 ?
AmpC inh det: inactive; AmpC inh no det: 3.98µM[single pt active]; Anthrax LT inh: inconclusive; SmPrx2 inh: inactive

How did CC(C)N(Cc1nc(-c2ccccc2)no1)C(=O)CN(C)S(=O)(=O)c1ccccc1 do in these assays?
AmpC inh det: inactive; AmpC inh no det: inactive; Anthrax LT inh: inactive; SmPrx2 inh: inactive

Results for COC1=C[C@H]2[C@@H]3Cc4ccc(OC)c(O)c4[C@@]2(CCN3C)CC1=O ?
AmpC inh det: inactive; AmpC inh no det: inactive; Anthrax LT inh: inconclusive; SmPrx2 inh: inactive

What do the screens show for `O=C(Cn1cc2c(n1)CCCC2)Nc1ccccc1Br`?
AmpC inh det: inactive; AmpC inh no det: 3.98µM[single pt active]; Anthrax LT inh: inactive; SmPrx2 inh: inactive

What do the screens show for `CCOC(=O)c1ccc2ncc(C(=O)OCC)c(NCCN(C)C)c2c1`?
AmpC inh det: inactive; AmpC inh no det: 3.16µM[single pt active]; Anthrax LT inh: inactive; SmPrx2 inh: inactive

Results for Cc1nnc2ccc(N3CCN(C)CC3)nn12 ?
AmpC inh det: inactive; AmpC inh no det: inactive; Anthrax LT inh: inactive

Results for Cc1ccc(NC(=O)CC2Oc3ccc(C)cc3NC2=O)cc1 (stereo not given) ?
AmpC inh det: inactive; AmpC inh no det: inactive; Anthrax LT inh: inactive; SmPrx2 inh: inactive

What do the screens show for `Cc1csc(NC(=O)C(CC(C)C)NS(=O)(=O)c2ccc3c(c2)oc(=O)n3C)n1` (stereo not given)?
AmpC inh det: inactive; AmpC inh no det: 4µM[single pt active]; Anthrax LT inh: inactive; SmPrx2 inh: inactive

How did CC1CCN(C(=O)CSc2nnc(Cc3cc(=O)[nH]c(=O)[nH]3)n2-c2ccc(Cl)cc2)CC1 do in these assays?
AmpC inh det: inactive; AmpC inh no det: 3.98µM[single pt active]; Anthrax LT inh: inactive; SmPrx2 inh: inactive

Results for O=C1CCC(c2ccccc2)=NN1c1nc2ccccc2s1 ?
AmpC inh det: inactive[5.75 µM]; AmpC inh no det: inactive[5.75 µM]; Anthrax LT inh: inconclusive; SmPrx2 inh: inactive

What do the screens show for `Nc1nc2n(n1)C(c1ccccc1)CC(c1ccc(F)cc1)N2` (stereo not given)?
AmpC inh det: inactive; AmpC inh no det: 3.98µM[single pt active]; Anthrax LT inh: inactive; SmPrx2 inh: inactive

What do the screens show for `COc1cccc(-n2c(Cc3cc(=O)[nH]c(=O)[nH]3)nnc2SCC(=O)N2CCC(C)CC2)c1`?
AmpC inh det: inactive; AmpC inh no det: inactive; Anthrax LT inh: inactive; SmPrx2 inh: inactive

Results for CCOC(=O)N1CCN(c2c(NCc3ccccc3OC)c(=O)c2=O)CC1 ?
AmpC inh det: inactive; AmpC inh no det: 3.98µM[single pt active]; Anthrax LT inh: inconclusive; SmPrx2 inh: inactive

Results for C=C1C(=O)O[C@H]2C[C@@]3(C)CCCC(=C)[C@@H]3C[C@H]12 ?
AmpC inh det: inactive; AmpC inh no det: inactive; Anthrax LT inh: inconclusive; SmPrx2 inh: inactive

What do the screens show for `O=[N+]([O-])c1ccc(CSCc2ccc(Cl)cc2)cc1`?
AmpC inh det: inactive[5.75 µM]; AmpC inh no det: inactive[5.75 µM]; Anthrax LT inh: inactive[8 µM]; SmPrx2 inh: inactive

Results for CC(C)(C)c1onc(OCP(=O)(O)O)c1C[C@@H](N)C(=O)O ?
AmpC inh det: inactive; AmpC inh no det: inactive; Anthrax LT inh: inactive; SmPrx2 inh: inactive

Results for O=S(=O)(O)F ?
AmpC inh det: inactive; AmpC inh no det: inactive; Anthrax LT inh: inactive

What do the screens show for `C=CCN1C[C@@H](C)N([C@H](c2ccc(C(=O)N(CC)CC)cc2)c2cccc(OC)c2)C[C@H]1C`?
AmpC inh det: inactive; AmpC inh no det: inactive; Anthrax LT inh: inconclusive; SmPrx2 inh: inactive

How did O=C(CSCc1ccco1)c1ccc(Cl)s1 do in these assays?
AmpC inh det: inactive; AmpC inh no det: 10µM; Anthrax LT inh: inactive; SmPrx2 inh: inactive

Screening data: PubChem BioAssay, National Center for Advancing Translational Sciences (NCATS)
